From PubChem BioAssay (EPA / NIEHS)
Results filed as inconclusive are left out. The source made the active and inactive calls. How the source made its calls, unless noted: active means hit-call score of the fitted dose curve at least 0.9, where 1 is the maximum; inactive means score below 0.9.

How the values were obtained:
[1] = molecular target: Oxysterols receptor LXR-beta (Homo sapiens) (UniProt P55055); assay: ATG_LXRb_TRANS: Attagene TRANS-FACTORIAL HepG2 Assay for human Liver X Receptor beta (LXRb) (AID 2282981; active means hit-call score of the fitted dose curve at least 0.9, where 1 is the maximum); conditions: HepG2 Attagene TRANS GAL4-LXRb reporter, mRNA
Sequence of Oxysterols receptor LXR-beta (Homo sapiens) (P55055 whole entry, looked up, the tested form may be a part): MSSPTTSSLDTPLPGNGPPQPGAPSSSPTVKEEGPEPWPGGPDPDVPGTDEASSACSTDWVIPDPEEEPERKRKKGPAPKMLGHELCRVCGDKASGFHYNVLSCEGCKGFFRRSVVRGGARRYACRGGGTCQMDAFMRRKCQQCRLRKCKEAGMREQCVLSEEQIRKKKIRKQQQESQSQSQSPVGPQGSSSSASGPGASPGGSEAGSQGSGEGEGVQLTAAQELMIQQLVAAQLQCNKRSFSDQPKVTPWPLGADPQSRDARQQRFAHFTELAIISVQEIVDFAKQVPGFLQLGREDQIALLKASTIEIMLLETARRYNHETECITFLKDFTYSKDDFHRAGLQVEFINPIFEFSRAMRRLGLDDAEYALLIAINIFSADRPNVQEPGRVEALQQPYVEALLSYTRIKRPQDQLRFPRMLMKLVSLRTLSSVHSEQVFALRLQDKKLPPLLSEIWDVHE
How it was run: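 Multiplexed reporter assay, HepG2, 24 h dosing. Fluorescence of labelled RT-PCR products after capillary electrophoresis gives transcript level; positive fitting direction relative to DMSO.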

[2] = molecular target: Hepatocyte nuclear factor 4-alpha (Homo sapiens) (UniProt P41235); assay: ATG_HNF4a_TRANS: Attagene TRANS-FACTORIAL HepG2 Assay for human Hepatocyte Nuclear Factor 4 alpha (HNF4a) (AID 2282982; active means hit-call score of the fitted dose curve at least 0.9, where 1 is the maximum); conditions: HepG2 HNF4a transactivation reporter, mRNA readout
Sequence of Hepatocyte nuclear factor 4-alpha (Homo sapiens) (P41235 whole entry, looked up, the tested form may be a part): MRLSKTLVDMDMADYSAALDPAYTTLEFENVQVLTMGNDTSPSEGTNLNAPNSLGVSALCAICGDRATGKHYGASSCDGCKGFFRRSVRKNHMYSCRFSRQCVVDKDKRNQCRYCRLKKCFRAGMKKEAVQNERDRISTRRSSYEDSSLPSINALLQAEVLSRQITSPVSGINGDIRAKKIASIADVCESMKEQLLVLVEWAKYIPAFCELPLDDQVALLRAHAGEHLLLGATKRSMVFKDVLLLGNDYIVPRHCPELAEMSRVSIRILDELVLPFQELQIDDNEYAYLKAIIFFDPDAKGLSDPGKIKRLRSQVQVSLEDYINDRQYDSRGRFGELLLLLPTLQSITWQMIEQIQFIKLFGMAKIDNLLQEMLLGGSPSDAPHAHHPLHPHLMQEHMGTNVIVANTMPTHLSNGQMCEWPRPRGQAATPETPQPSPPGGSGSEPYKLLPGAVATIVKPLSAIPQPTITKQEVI
How it was run: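 Endpoint reflects transcriptional activation of a GAL4-UAS reporter by an HNF4a-GAL4 chimera in transfected HepG2 cells, 24 h post-dosing. Fluorescence from RT-PCR products separated by capillary electrophoresis; DMSO baseline.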

[3] = molecular target: Nuclear receptor subfamily 4 group A member 2 (Homo sapiens) (UniProt P43354); assay: ATG_NURR1_TRANS: Attagene TRANS-FACTORIAL HepG2 Assay for human Nuclear Receptor Related Protein 1 (NURR1) (AID 2282985; active means hit-call score of the fitted dose curve at least 0.9, where 1 is the maximum); conditions: HepG2 Attagene TRANS reporter, mRNA readout
Sequence of Nuclear receptor subfamily 4 group A member 2 (Homo sapiens) (P43354 whole entry, looked up): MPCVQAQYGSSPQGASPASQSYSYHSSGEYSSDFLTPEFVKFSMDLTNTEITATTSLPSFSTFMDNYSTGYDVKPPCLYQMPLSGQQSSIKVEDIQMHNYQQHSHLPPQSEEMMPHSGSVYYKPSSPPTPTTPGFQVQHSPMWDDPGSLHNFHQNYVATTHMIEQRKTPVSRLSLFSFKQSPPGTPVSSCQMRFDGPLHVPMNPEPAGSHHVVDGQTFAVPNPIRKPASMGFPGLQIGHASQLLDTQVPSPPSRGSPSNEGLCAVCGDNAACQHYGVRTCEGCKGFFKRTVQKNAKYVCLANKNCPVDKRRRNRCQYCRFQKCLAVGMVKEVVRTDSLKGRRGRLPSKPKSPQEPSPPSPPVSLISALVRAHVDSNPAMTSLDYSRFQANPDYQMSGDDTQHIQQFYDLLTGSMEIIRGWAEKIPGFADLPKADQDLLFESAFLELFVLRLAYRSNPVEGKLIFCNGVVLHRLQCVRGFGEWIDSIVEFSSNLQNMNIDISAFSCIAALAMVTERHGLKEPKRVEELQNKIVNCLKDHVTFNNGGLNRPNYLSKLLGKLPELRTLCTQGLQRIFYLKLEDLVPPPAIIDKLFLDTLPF
How it was run: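 Endpoint: reporter mRNA increase relative to DMSO. HepG2 cells transfected with reporter units, treated 24 h; RNA processed by RT-PCR, labelling, HpaI digestion and capillary electrophoresis.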

[4] = molecular target: Transcriptional activator Myb (Homo sapiens) (UniProt P10242); assay: ATG_Myb_CIS: Attagene CIS-FACTORIAL HepG2 Assay for human Myeloblastosis (Myb) Proto-Oncogene Transcription Factor (AID 2282986); conditions: HepG2 Attagene CIS-FACTORIAL Myb reporter transcription; actives raise or lower the signal
Sequence of Transcriptional activator Myb (Homo sapiens) (P10242 whole entry, looked up): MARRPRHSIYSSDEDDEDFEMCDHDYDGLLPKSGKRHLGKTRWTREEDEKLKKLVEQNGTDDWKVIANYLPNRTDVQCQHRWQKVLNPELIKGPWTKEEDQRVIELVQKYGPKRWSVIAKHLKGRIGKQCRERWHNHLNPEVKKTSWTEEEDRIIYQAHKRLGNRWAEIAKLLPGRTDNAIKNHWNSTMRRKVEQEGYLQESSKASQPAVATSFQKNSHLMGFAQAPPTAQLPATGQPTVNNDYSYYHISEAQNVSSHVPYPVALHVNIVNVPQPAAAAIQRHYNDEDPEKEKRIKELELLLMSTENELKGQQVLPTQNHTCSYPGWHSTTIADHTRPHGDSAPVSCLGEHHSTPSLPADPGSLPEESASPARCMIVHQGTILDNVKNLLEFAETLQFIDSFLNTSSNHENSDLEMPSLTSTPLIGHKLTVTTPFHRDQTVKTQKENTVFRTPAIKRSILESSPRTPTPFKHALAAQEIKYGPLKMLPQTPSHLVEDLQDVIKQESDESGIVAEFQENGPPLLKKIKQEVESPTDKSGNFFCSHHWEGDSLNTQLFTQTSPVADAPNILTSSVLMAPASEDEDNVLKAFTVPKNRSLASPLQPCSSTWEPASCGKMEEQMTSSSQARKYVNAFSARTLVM
How it was run: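 Reporter mRNA is quantified by RT-PCR and capillary electrophoresis 24 h after dosing HepG2 cells transfected with cis-regulated reporter units, which track endogenous transcription factor activity. Gain and loss of signal are fitted versus DMSO baseline.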

[5] = ATG_NFI_CIS: Attagene CIS-FACTORIAL HepG2 Assay for human Nuclear Factor I (NFI) (AID 2282989); conditions: HepG2 cis-regulatory reporter, NFI response element transcription; actives raise or lower the signal
How it was run: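 HepG2 cells transiently transfected with cis-element-driven multiplexed reporter transcription units, dosed for 24 h. Reporter mRNA quantified by RT-PCR, fluorescent labelling, HpaI digestion and capillary electrophoresis; bidirectional fit versus DMSO baseline.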

[6] = molecular target: Myc proto-oncogene protein (Homo sapiens) (UniProt P01106); assay: ATG_Myc_CIS: Attagene CIS-FACTORIAL HepG2 Assay for human Myelocytomatosis (Myc) Proto-Oncogene Transcription Factor (AID 2282990); conditions: HepG2, Attagene cis-reporter transcription factor activity; actives raise or lower the signal
Sequence of Myc proto-oncogene protein (Homo sapiens) (P01106 whole entry, looked up): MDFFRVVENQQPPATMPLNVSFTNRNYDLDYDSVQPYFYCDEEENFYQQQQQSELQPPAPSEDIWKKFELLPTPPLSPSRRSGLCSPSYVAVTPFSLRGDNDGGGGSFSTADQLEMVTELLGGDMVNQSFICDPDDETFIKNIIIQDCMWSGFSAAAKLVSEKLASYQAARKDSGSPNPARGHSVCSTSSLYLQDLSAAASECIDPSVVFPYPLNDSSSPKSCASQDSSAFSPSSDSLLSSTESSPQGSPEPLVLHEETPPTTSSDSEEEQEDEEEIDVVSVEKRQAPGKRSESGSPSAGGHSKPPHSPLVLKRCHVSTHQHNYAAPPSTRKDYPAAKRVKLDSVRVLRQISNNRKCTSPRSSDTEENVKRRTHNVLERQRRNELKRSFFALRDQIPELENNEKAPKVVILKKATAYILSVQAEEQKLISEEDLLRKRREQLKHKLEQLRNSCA
How it was run: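 Transiently transfected HepG2 cells bearing cis-promoter reporter units for endogenous transcription factors; 24 h exposure. Reporter mRNA measured by RT-PCR, 6-FAM primer extension, HpaI cut and capillary electrophoresis; bidirectional fit relative to DMSO.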

[7] = ATG_NRF2_ARE_CIS: Attagene CIS-FACTORIAL HepG2 Assay for human Nuclear Factor Erythroid 2 Related Factor 2 (NFR2) response to Antioxidant Response Elements (ARE) (AID 2282992); conditions: HepG2 Attagene ARE/NRF2 reporter, transcription factor activity; actives raise or lower the signal;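 on AC50: reporter mRNA level measured by RT-PCR and capillary electrophoresis fluorescence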
How it was run: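 Endogenous transcription factor activity in human liver HepG2 cells is tracked via a cis-element-driven reporter within a multiplexed set. mRNA induction is read by RT-PCR and capillary electrophoresis after 24 h, with DMSO as baseline.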

[8] = ATG_Oct_MLP_CIS: Attagene CIS-FACTORIAL HepG2 Assay for human Octamer-Binding Transcription Factor (Oct) (AID 2282993); conditions: HepG2 Attagene cis-factorial Oct reporter, mRNA; actives raise or lower the signal
How it was run: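 HepG2 cells transiently transfected with cis-promoter-driven multiplexed reporter transcription units, dosed for 24 h. Reporter mRNA quantified by RT-PCR, fluorescent labelling, HpaI digestion and capillary electrophoresis; bidirectional fits versus DMSO baseline.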

[9] = molecular target: Cellular tumor antigen p53 (Homo sapiens) (UniProt P04637); assay: ATG_p53_CIS: Attagene CIS-FACTORIAL HepG2 Assay for human p53 Transcription Factor (AID 2282994); conditions: HepG2 p53 cis-element reporter, Attagene mRNA; actives raise or lower the signal
Sequence of Cellular tumor antigen p53 (Homo sapiens) (P04637 whole entry, looked up, the tested form may be a part): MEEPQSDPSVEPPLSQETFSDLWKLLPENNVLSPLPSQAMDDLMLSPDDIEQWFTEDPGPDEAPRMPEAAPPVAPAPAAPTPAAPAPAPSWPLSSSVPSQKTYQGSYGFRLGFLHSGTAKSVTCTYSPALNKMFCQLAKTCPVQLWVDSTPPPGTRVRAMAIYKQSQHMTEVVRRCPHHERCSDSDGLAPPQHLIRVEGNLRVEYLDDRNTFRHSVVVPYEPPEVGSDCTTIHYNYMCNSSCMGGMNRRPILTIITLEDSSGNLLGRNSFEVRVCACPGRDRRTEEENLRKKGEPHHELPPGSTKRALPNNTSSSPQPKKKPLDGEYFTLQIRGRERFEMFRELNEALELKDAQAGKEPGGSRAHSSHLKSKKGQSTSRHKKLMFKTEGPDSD
How it was run: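 Steps: transfect HepG2 with multiplexed cis reporter constructs; dose chemicals 24 h; extract RNA, reverse-transcribe, PCR-amplify reporter sequences; FAM-label, HpaI-digest, resolve fragments by CE. Activity fitted both directions relative to DMSO.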

[10] = ATG_M_06_TRANS: Attagene TRANS-FACTORIAL HepG2 Assay for M06 Transcription Factor (Internal Marker) (AID 2282983; active means hit-call score of the fitted dose curve at least 0.9, where 1 is the maximum); conditions: HepG2 Attagene TRANS M06 internal marker reporter
How it was run: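 Background-control reporter readout: after 24 h chemical exposure of transiently transfected HepG2 (GAL4-UAS reporter units), mRNA quantified by RT-PCR with fluorescent labeling and capillary electrophoresis. Gain-of-signal fitting against DMSO baseline.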

[11] = molecular target: Nuclear respiratory factor 1 (Homo sapiens) (UniProt Q16656); assay: ATG_NRF1_CIS: Attagene CIS-FACTORIAL HepG2 Assay for human Nuclear Respiratory Factor 1 (NRF1) Orphan Gene (AID 2282987); conditions: HepG2 NRF1 cis-element reporter, Attagene multiplex; actives raise or lower the signal
Sequence of Nuclear respiratory factor 1 (Homo sapiens) (Q16656 whole entry, looked up): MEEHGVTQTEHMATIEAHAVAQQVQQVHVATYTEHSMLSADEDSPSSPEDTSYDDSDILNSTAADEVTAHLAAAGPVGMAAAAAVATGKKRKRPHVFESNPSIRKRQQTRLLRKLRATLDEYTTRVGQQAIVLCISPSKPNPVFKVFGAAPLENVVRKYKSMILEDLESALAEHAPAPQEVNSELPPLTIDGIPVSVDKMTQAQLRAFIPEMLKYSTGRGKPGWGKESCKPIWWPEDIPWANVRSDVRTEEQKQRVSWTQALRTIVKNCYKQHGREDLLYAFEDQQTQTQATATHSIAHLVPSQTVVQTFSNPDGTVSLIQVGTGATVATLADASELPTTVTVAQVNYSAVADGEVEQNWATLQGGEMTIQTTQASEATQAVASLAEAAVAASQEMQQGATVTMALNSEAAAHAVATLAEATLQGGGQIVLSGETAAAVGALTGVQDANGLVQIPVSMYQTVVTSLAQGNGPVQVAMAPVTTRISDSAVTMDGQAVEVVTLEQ
How it was run: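 Endogenous NRF1-driven reporter transcription in transfected HepG2 cells after 24 h treatment. Readout: RT-PCR products, 6-FAM labelled and resolved by capillary electrophoresis; changes fitted both directions relative to DMSO.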

[12] = ATG_M_32_TRANS: Attagene TRANS-FACTORIAL HepG2 Assay for M32 Transcription Factor (Internal Marker) (AID 2282984; active means hit-call score of the fitted dose curve at least 0.9, where 1 is the maximum;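 further: transcript level of a background control reporter unit measured by RT-PCR and capillary electrophoresis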); conditions: HepG2 Attagene TRANS M32 internal marker reporter
How it was run: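 Internal-marker readout from a multiplexed transcription reporter panel. HepG2 cells were transfected with GAL4-UAS reporter units, treated 24 hours, and reporter transcript levels determined by fluorescence after RT-PCR and capillary separation.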

[13] = ATG_NF_kB_CIS: Attagene CIS-FACTORIAL HepG2 Assay for human Nuclear Factor Kappa B (NF-kB) (AID 2282991); conditions: HepG2 Attagene cis-factorial NF-kB reporter mRNA; actives raise or lower the signal
How it was run: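 Readout is reporter transcript level, gain or loss versus DMSO, measured 24 h post-dose via RT-PCR, fluorescent labelling and capillary electrophoresis. Human HepG2 liver cells carried transiently transfected CIS reporter constructs reflecting endogenous factors.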

[14] = BSK_3C_TissueFactor: BioMAP Diversity Plus: 3C Assay for Tissue Factor Biomarker Activity (AID 2282997); conditions: BioMAP 3C HUVEC, tissue factor biomarker readout; actives raise or lower the signal
How it was run: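 Tissue factor on primary human umbilical vein endothelium was read by ELISA 24 h after dosing, gain or loss relative to DMSO. Cytotoxicity ran alongside via SRB (0.1%, TCA-fixed, 560 nm).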

[15] = BSK_3C_uPAR: BioMAP Diversity Plus: 3C Assay for Urokinase-type plasminogen activator receptor (uPAR) Biomarker Activity (AID 2282998); conditions: BioMAP 3C HUVEC, uPAR biomarker ELISA; actives raise or lower the signal
How it was run: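 Human umbilical vein endothelial primary cells were exposed to test chemical for 24 h. Cell-surface uPAR was then quantified by ELISA, and responses were fitted bidirectionally against DMSO as negative control and baseline.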

[16] = BSK_3C_VCAM1: BioMAP Diversity Plus: 3C Assay for Vascular cell adhesion molecule 1 (VCAM1) Biomarker Activity (AID 2282999); conditions: BioMAP 3C HUVEC, VCAM1 ELISA, cytokine-stimulated; actives raise or lower the signal
How it was run: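 HUVEC primary cells, 24 h compound exposure; VCAM-1 by ELISA; gain/loss of signal fitted bidirectionally vs DMSO baseline.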

Measured: AC50

O=S(=O)(O)c1ccc(N=Nc2c(O)ccc3ccccc23)cc1
inactive: [1] | [2] | [3] | [4] | [5] | [6] | [8] | [9]
active: [7] 34.1 µM

O=C(Oc1ccccc1)c1ccccc1O
inactive: [1] | [10] | [3] | [4] | [11] | [5] | [6] | [7] | [8]

CC1OC(=O)C(C)OC1=O (centres undefined)
not listed: [1] | [13] | [14] | [15] | [16]
inactive: all other assays above

C=C[Si](OCCOC)(OCCOC)OCCOC
not listed: [10] | [13] | [14] | [15] | [16]
inactive: all other assays above

CCCc1ccc(O)c(OC)c1
active: [7] 28.8 µM
inactive: [10] | [4] | [11] | [5] | [8] | [9]

O=C(O)CCC(=O)O
inactive: [3] | [4] | [11] | [5] | [6] | [13] | [7] | [8]

CCCC=C(C=O)CC
inactive: [1] | [2] | [10] | [3] | [4] | [5] | [13] | [7] | [8]

CCCCOC(=O)C(C)CC (centres undefined)
inactive: [10] | [3] | [4] | [5] | [6] | [7] | [8] | [9]

CC1=NN(c2ccc(S(=O)(=O)O)cc2)C(=O)C1N=Nc1ccccc1 (centres undefined)
not listed: [2] | [13] | [14] | [15] | [16]
inactive: all other assays above

NNS(=O)(=O)c1ccc(Oc2ccc(S(=O)(=O)NN)cc2)cc1
not listed: [10] | [12] | [14] | [15] | [16]
inactive: all other assays above

CC(=O)OCCc1ccccc1
not listed: [1] | [3] | [13] | [14] | [15] | [16]
inactive: all other assays above

CC=C(C)C(C)=O
active: [3] 44.7 µM
not listed: [2] | [9] | [12]
inactive: all other assays above

Nc1ccc(C(=O)O)cc1
not listed: [1] | [10]
inactive: all other assays above

C1CNCCN1
not listed: [1] | [2] | [3]
inactive: all other assays above

NC(=O)Nc1ccccc1
not listed: [1] | [3] | [10] | [14] | [15] | [16]
inactive: all other assays above

O=C(O)C1CCC(C(=O)O)CC1 (centres undefined)
inactive: [10] | [3] | [4] | [11] | [6] | [7] | [8] | [9]

O=C1CCCCC1C1CCCCC1 (centres undefined)
inactive: [3] | [4] | [11] | [5] | [6] | [13] | [7] | [8]

COC(=O)c1ccccc1C
inactive: [2] | [3] | [4] | [11] | [5] | [6] | [7] | [8] | [9]

CC1=CCC2CC1C2(C)C (centres undefined)
not listed: [1] | [6] | [9] | [14] | [15] | [16]
inactive: all other assays above

CCCCCCCCCC[N+](C)(CCCCCCCCCC)CCC[Si](OC)(OC)OC
active: [4] 15.9 µM | [6] 14.6 µM | [7] 16 µM
inactive: [1] | [2] | [3] | [11] | [5] | [13] | [8]
